Here are results for ten compounds from publication PMC7826789 (International Journal of Molecular Sciences, 2021).

Conditions in all cases: Compound Concentration (nM):1000
Assay [1] relates to PRKG1.
For assay [2], the system named is PRKG2.
In assay [3] the test system is T1, PRKR.
T1 construct: gene EIF2AK2

Assay [4] concerns PRKX.
For assay [5], the system named is T2, PRP4.
T2 construct: gene PRPF4B

Assay [6] concerns T3, PYK2.
T3 construct: gene PTK2B

Assay [7] deals with T4, QSK.
T4 construct: gene KIAA0999

Assay [8] has as its system RAF1.
The test system of assay [9] is RET(M918T).
The test system of assay [10] is RET(V804L).
The test system of assay [11] is RET(V804M).
In assay [12] the test system is RET.
In assay [13] the test system is RIOK1.
Assay [14] concerns RIOK2.
Assay [15] deals with RIOK3.
The test system of assay [16] is RIPK1.
Assay [17] concerns RIPK2.
In assay [18] the test system is RIPK4.
Assay [19] has as its system T5, RIPK5.
T5 construct: gene DSTYK

Assay [20] deals with ROCK1.
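Also: KINOMEscan scanMAX binding as percent activity remaining versus control; lower means stronger binding.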

For the compound `CN(C)c1cc2c(Nc3ccc4c(cnn4Cc4ccccc4)c3)ncnc2cn1` [GW282974X], the “Percent Control” value was 100% in assay [1]; 93% in assay [2]; 76% in assay [3]; 80% in assay [4]; 100% in assay [5]; 83% in [6]. The “Percent Control” value in assay [7] is listed as 95%; in [8] it was 100%; in assay [9], 82%; in assay [10] it was 93%; in [11], 89%; in assay [12] it was 86%. Moreover, the “Percent Control” value in [13] is 98%; in assay [14], 100%; in assay [15], 100%; in assay [16], 53%; in assay [17] it was 27%; in assay [18], 74%. Besides, the “Percent Control” value in assay [19] came to 90%; in assay [20] it was 100%.
Consider `Cl.O=C(Nc1ccc(Oc2ccc3[nH]c(NC(=O)c4ccco4)nc3c2)cc1)Nc1cc(C(F)(F)F)ccc1F` [GW683134A], for which the “Percent Control” value in assay [1] was 96%; in assay [2] it was 88%; in [3] it was 68%; in [4], 100%; in [5], 100%; in assay [6] it was 93%. The “Percent Control” value was found to be 100% in assay [7]; 9.5% in assay [8]; 0.7% in assay [9]; 0.4% in [10]; 0.4% in assay [11]; 0% in assay [12]. In addition, the “Percent Control” value in assay [13] is reported as 64%; in assay [14], 98%; in assay [15] it was 40%; in assay [16], 21%; in assay [17], 48%; in assay [18], 100%. Moreover, the “Percent Control” value in assay [19] is 100%; in assay [20] it was 73%.
`CCc1ccc(Oc2nccc(-c3c(-c4ccc(F)cc4)ncn3C3CCNCC3)n2)cc1` [SB-242719]: the “Percent Control” value in [1] is 100%; in [2] it was 92%; in [3], 100%; in assay [4], 86%; in [5], 100%; in [6] it was 97%. Besides, the “Percent Control” value in [7] came out at 85%; in assay [8], 100%; in [9], 93%; in assay [10], 88%; in [11], 100%; in assay [12] it was 100%. Besides, the “Percent Control” value in [13] is listed as 57%; in assay [14], 97%; in assay [15] it was 72%; in assay [16], 100%; in assay [17] it was 59%; in [18], 100%. Moreover, the “Percent Control” value in assay [19] was 82%; in [20], 100%.
`Cl.c1ccc(Cc2nc3ccc(Nc4ncnc5ccccc45)cc3[nH]2)cc1` [GR269666A]: the “Percent Control” value was 100% in [1]; 100% in [2]; 84% in [3]; 100% in assay [4]; 100% in assay [5]; 100% in assay [6]. Moreover, the “Percent Control” value in [7], in [8], in [9], in assay [10], in assay [11] and in assay [12] was 100% each time. Moreover, the “Percent Control” value was 100% in assay [13]; 88% in [14]; 100% in [15]; 100% in [16]; 67% in assay [17]; 98% in assay [18]. Also, the “Percent Control” value came out at 98% in assay [19] and 100% in assay [20].
Turning to `C/C(Nc1ccc(S(N)(=O)=O)cc1)=C1/C(=O)Nc2ccccc21` [GW335962X], the “Percent Control” value in assay [1] was 90%; in assay [2], 94%; in assay [3], 63%; in [4], 87%; in [5] it was 100%; in assay [6] it was 99%. For the same compound, the “Percent Control” value was 97% in assay [7]; 83% in [8]; 92% in assay [9]; 98% in assay [10]; 100% in assay [11]; 96% in assay [12]. Moreover, the “Percent Control” value in [13] came out at 82%; in assay [14], 100%; in assay [15] it was 69%; in assay [16], 96%; in [17], 83%; in assay [18] it was 86%. In addition, the “Percent Control” value in assay [19] is listed as 48%; in assay [20], 83%.
On to `Cl.O=S1CCN(Cc2ccc(-c3ccc4ncnc(Nc5ccc(OCc6ccccc6)c(F)c5)c4c3)o2)CC1` [GW576924A], for which the “Percent Control” value in assay [1] was 100%; in assay [2] it was 100%; in assay [3], 86%; in [4], 100%; in assay [5], 100%; in [6], 100%. Besides, the “Percent Control” value in assay [7], in assay [8], in assay [9], in [10], in assay [11] and in [12] was 100% each time. Besides, the “Percent Control” value in [13] came out at 93%; in [14] it was 83%; in assay [15], 100%; in [16], 100%; in assay [17] it was 43%; in [18], 92%. The results for the “Percent Control” value in [19] and in assay [20] were 87% and 100%, respectively.
For `COc1ccccc1-c1cc(/C=C2\C(=O)Nc3ncc(Br)cc32)cc(Br)c1O` [GW442130X], the “Percent Control” value in assay [1] was 100%; in assay [2], 100%; in assay [3] it was 90%; in [4], 100%; in [5], 96%; in [6] it was 100%. Moreover, the “Percent Control” value in assay [7] is on record as 100%; in assay [8], 100%; in assay [9] it was 100%; in [10], 91%; in assay [11], 100%; in [12], 100%. Further, the “Percent Control” value in assay [13] is listed as 100%; in assay [14], 17%; in assay [15], 100%; in [16], 100%; in [17], 100%; in assay [18] it was 100%. Further, the “Percent Control” value in assay [19] turned out to be 100%; in assay [20] it was 96%.
With `COC(=O)Nc1nc2ccc(Oc3ccc(NC(=O)Nc4cc(C(F)(F)F)ccc4F)cc3)cc2s1.Cl` [GW693917A], the “Percent Control” value in assay [1] was 100%; in assay [2], 91%; in assay [3] it was 85%; in [4], 100%; in [5], 100%; in assay [6] it was 94%. The “Percent Control” value in assay [7] came to 88%; in assay [8], 17%; in [9], 0.8%; in [10], 1%; in assay [11] it was 0.5%; in assay [12], 0.1%. For the same compound, the “Percent Control” value was determined as 62% in [13]; 100% in assay [14]; 54% in [15]; 45% in [16]; 25% in assay [17]; 76% in [18]. The results for the “Percent Control” value in assay [19] and in [20] were 100% and 79%, respectively.
For `Cc1cc(O)cc(C)c1/C=C/c1cncc(C(N)=O)c1` [GW435821X], the “Percent Control” value is 100% in assay [1]; 100% in [2]; 94% in assay [3]; 100% in assay [4]; 100% in assay [5]; 100% in [6]. For the same compound, the “Percent Control” value is given as 86% in assay [7]; 58% in assay [8]; 100% in assay [9]; 100% in assay [10]; 100% in assay [11]; 100% in assay [12]. The “Percent Control” value in [13] came out at 99%; in assay [14], 100%; in assay [15], 93%; in [16], 100%; in assay [17], 21%; in assay [18], 100%. For the same compound, the figures for the “Percent Control” value in assay [19] and in assay [20] were 93% and 100%, respectively.
With `COc1cccc(-c2c[nH]c3c(N/N=C/c4ccncc4)ncnc23)c1` [GW814408X], the “Percent Control” value was 100% in assay [1]; 97% in assay [2]; 94% in [3]; 100% in assay [4]; 100% in [5]; 100% in [6]. The “Percent Control” value in [7] came out at 28%; in [8], 74%; in assay [9], 79%; in assay [10], 95%; in [11], 100%; in assay [12], 85%. For the same compound, the “Percent Control” value in assay [13] came out at 49%; in assay [14], 76%; in assay [15] it was 66%; in assay [16], 100%; in assay [17], 41%; in [18], 13%. The “Percent Control” value in assay [19] worked out at 100%; in assay [20], 79%.
